Values without a mark were called inactive. Inconclusive results are not listed. Entries that show only a call come without a potency. Active and inactive are the calls of the source. Unless noted, calls follow the shape of the full dose curve.
What was measured:
[1] = biological target: Thyrotropin receptor (Homo sapiens) (UniProt P16473); assay: qHTS assay to identify small molecule agonists of the thyroid stimulating hormone receptor (TSHR) signaling pathway (AID 1224843); also: nearly all actives have a fitted effect of over 45% in size; also: potency is read from the fitted curve at half-maximal effect
Sequence of Thyrotropin receptor (Homo sapiens) (P16473 whole entry, looked up): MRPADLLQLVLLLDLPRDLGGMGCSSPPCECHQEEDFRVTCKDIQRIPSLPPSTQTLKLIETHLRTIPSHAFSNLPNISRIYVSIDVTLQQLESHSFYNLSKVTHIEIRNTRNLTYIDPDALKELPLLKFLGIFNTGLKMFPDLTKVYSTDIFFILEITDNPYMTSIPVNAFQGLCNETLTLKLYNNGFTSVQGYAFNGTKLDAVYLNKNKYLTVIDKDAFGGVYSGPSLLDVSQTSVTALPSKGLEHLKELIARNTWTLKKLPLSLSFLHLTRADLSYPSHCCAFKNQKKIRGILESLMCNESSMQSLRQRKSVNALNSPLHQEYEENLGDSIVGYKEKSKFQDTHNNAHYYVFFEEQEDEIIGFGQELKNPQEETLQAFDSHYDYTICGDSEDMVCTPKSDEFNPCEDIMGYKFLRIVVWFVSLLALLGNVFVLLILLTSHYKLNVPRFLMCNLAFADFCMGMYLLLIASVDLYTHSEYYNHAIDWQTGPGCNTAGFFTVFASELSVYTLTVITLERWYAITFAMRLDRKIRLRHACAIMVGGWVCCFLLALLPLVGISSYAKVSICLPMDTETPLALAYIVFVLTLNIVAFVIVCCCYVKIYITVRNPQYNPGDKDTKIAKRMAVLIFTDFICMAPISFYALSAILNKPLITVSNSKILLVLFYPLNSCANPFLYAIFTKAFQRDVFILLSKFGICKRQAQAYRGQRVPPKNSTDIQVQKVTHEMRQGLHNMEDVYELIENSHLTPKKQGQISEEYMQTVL
Procedure, shortened: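 HEK293/TSHR, 800 cells/well; cpd 30 min RT; add cAMP-d2 + anti-cAMP-cryptate, 1 h RT; fluorescence read on plate reader. 15-pt titration, n=3.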

[2] = qHTS assay to identify small molecule agonists of the hypoxia (HIF-1) signaling pathway - cell viability counter screen (AID 1224844); also: nearly all actives have a fitted effect of over 50% in size; also: potency is read from the fitted curve at half-maximal effect
Procedure, shortened: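 Cytotoxicity measured by CellTiter-Glo ATP luminescence in the wells also read for beta-lactamase signal. Cells were HRE-bla ME-180 (2,000/well, 0.5% dialyzed FBS), exposed to compounds for 17 h at 37C.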

[3] = qHTS assay to identify small molecule agonists of the hypoxia (HIF-1) signaling pathway (AID 1224846; active = well fitted activation curve with a large enough effect in the signal ratio in the repeat runs, not every such curve was filed as active; the % refers to the signal ratio)
Procedure, shortened: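 Compounds added to ME-180 cells carrying hypoxia-response-element beta-lactamase reporter (0.5% dialyzed FBS, 5 h preplating), 17 h at 37C; agonist activity detected by CCF4-AM B/G FRET read-out.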

[4] = qHTS assay to identify small molecule agonists of H2AX - cell viability counter screen (AID 1224847); also: nearly all actives have a fitted effect of over 30% in size; also: potency is read from the fitted curve at half-maximal effect
Procedure, shortened: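 CHO-K1 cells plated overnight at 37C, then exposed 3 h at 37C to compounds at 15 concentrations (0.76% DMSO final). Viability by CellTiter-Glo luminescence after 30 min at room temperature.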

[5] = qHTS assay to identify small molecule antagonists of the estrogen related receptor (ERR) signaling pathway from Tox21 library (AID 1224848; active = well fitted curve in the direction sought with a large enough effect in the repeat runs; an effect the other way counts as inactive or inconclusive; also: nearly all actives have a fitted effect of over 50% in size; also: potency is read from the fitted curve at half-maximal effect)
Procedure, shortened: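 Compounds dissolved in DMSO are pin-transferred onto ERR reporter cells (2,000 per well) that have settled for 6 h at 37 C. Plates then incubate 18 h at 37 C before ONE-Glo luciferase reagent and a luminescence read 30 min later.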

[6] = qHTS assay to identify small molecule agonists of the estrogen related receptor (ERR) signaling pathway from Tox21 library (AID 1224849); settings: ERR reporter cell line, ONE-Glo luciferase, 18 h; at 92.4 µM (top of the series) unless noted; also: nearly all actives have a fitted effect of over 15% in size
Procedure, shortened: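 Luminescent agonist read-out (One-Glo, 30-minute room-temperature incubation) following 18-hour compound treatment at 37 C of the ERR cell line, which had been plated 6 hours before dosing.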

[7] = qHTS RealTime-Glo MT Cell Viability Assay in HepG2 cells - 24 hour (AID 1224867; active = well fitted curve in the direction sought with a large enough effect in the repeat runs; an effect the other way counts as inactive or inconclusive; also: nearly all actives have a fitted effect of over 50% in size)
Procedure, shortened: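 Luminescence read-out: viable HepG2 cells reduce a prosubstrate to a NanoLuc substrate, giving a signal proportional to live cell number. Reads taken at 0, 8, 16, 24, 32 and 40 h of compound exposure at 37 C.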

[8] = qHTS RealTime-Glo MT Cell Viability Assay in HEK293 cells - 32 hour (AID 1224868; active = well fitted curve in the direction sought with a large enough effect in the repeat runs; an effect the other way counts as inactive or inconclusive; also: nearly all actives have a fitted effect of over 50% in size; also: potency is read from the fitted curve at half-maximal effect)
Procedure, shortened: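 Nonlytic real-time viability readout: viable cells convert prosubstrate to NanoLuc substrate, giving luminescence proportional to live cell number. HEK293, 600 cells/well, compound added after 5 h, continuous culture at 37 C.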

[9] = A CellTox Green Cytotoxicity Assay to monitor cytotoxicity in HEK293 cells - 0 hour (AID 1224869; active = well fitted curve in the direction sought with a large enough effect in the repeat runs; an effect the other way counts as inactive or inconclusive; also: nearly all actives have a fitted effect of over 50% in size)
Procedure, shortened: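 Fluorescence from a DNA-binding dye excluded by viable cells was measured repeatedly in the same HEK293 wells (600 cells/well) during continuous compound exposure at 37 C. Each assay gives one read point: 0, 8, 16, 24, 32 or 40 h.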

[10] = qHTS assay to identify small molecule agonists of H2AX (AID 1224845; active = well fitted activation curve with a large enough effect in the signal ratio in the repeat runs, not every such curve was filed as active; the % refers to the signal ratio; also: potency is read from the fitted curve at half-maximal effect)
Procedure, shortened: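 Wild-type CHO-K1 cells, plated overnight, exposed 3hr at 37C to 15 concentrations (0.76% DMSO final). Lysed, then HTRF anti-pH2AX (S139) cryptate and anti-H2AX-d2 antibodies, 24 hr room temperature; 665/620 nm emission read.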

SMILES: CCCCOc1ccc(N)cc1
- Potency [1]: inactive
- Potency [2]: inactive
- outcome [3]: inactive
- Potency [4]: inactive
- Potency [5]: inactive
- activity change, positive = activation [6]: 3.06%
- outcome [7]: inactive
- Potency [8]: inactive
- Potency [9]: inactive

SMILES: O=Cc1ccc(Cl)c([N+](=O)[O-])c1
- Potency [1]: inactive
- Potency [2]: inactive
- outcome [3]: inactive
- Potency [4]: inactive
- Potency [5]: 54.5 µM (active)
- activity change, positive = activation [6]: -38.6%
- outcome [7]: inactive
- Potency [9]: inactive

SMILES: O=C(O)c1ccc(O)c(O)c1
- Potency [1]: inactive
- Potency [2]: inactive
- outcome [3]: inactive
- Potency [4]: inactive
- outcome [7]: inactive
- Potency [8]: inactive
- Potency [9]: inactive

SMILES: O=C(OC1C[C@H]2CC[C@@H](C1)[N+]21CCCC1)C(O)(c1ccccc1)c1ccccc1 (stereo partly drawn)
- Potency [1]: inactive
- Potency [2]: inactive
- Potency [10]: inactive
- Potency [4]: inactive
- outcome [7]: inactive
- Potency [8]: inactive
- Potency [9]: inactive

SMILES: CC1=C(C)C(=O)C(CCCCC#CCCCC#CCO)=C(C)C1=O
- Potency [1]: inactive
- Potency [2]: inactive
- outcome [3]: inactive
- Potency [4]: 49.2 µM (active)
- Potency [5]: 13.3 µM (active)
- activity change, positive = activation [6]: -50.9% [at 42.5 µM]
- Potency [8]: 0.674 µM (active)
- Potency [9]: inactive

SMILES: OCC(O)c1ccccc1 (stereo not drawn)
- Potency [1]: inactive
- Potency [2]: 38.9 µM (active)
- Potency [10]: inactive
- Potency [4]: inactive
- outcome [7]: inactive
- Potency [8]: inactive
- Potency [9]: inactive

SMILES: c1ccc(CN(Cc2ccccc2)Cc2ccccc2)cc1
- Potency [1]: 17.2 µM (active)
- Potency [2]: inactive
- Potency [10]: inactive
- outcome [7]: inactive
- Potency [8]: inactive
- Potency [9]: inactive

SMILES: CO[C@@H]1COCC[C@@H]1N[C@@H]1CC[C@@](C(=O)N2CCc3ncc(C(F)(F)F)cc3C2)(C(C)C)C1
- Potency [1]: inactive
- Potency [2]: inactive
- outcome [3]: inactive
- Potency [4]: inactive
- outcome [7]: inactive
- Potency [8]: 15.4 µM (active)
- Potency [9]: inactive

SMILES: Nc1ncnc2c1ncn2[C@@H]1O[C@H](CO)[C@@H](O)[C@H]1O
- Potency [1]: inactive
- Potency [2]: inactive
- Potency [10]: 31 µM (active)
- Potency [4]: inactive
- outcome [7]: inactive
- Potency [8]: inactive
- Potency [9]: inactive

SMILES: CC(C)CCCCCCCOC(=O)c1ccc(C(=O)OCCCCCCCC(C)C)c(C(=O)OCCCCCCCC(C)C)c1
- Potency [1]: inactive
- Potency [2]: inactive
- outcome [3]: inactive
- Potency [4]: inactive
- Potency [5]: inactive
- activity change, positive = activation [6]: -6.08%
- outcome [7]: inactive
- Potency [8]: inactive
- Potency [9]: inactive

SMILES: CCN(CCCCOC(=O)c1ccc(OC)c(OC)c1)C(C)Cc1ccc(OC)cc1 (stereo not drawn)
- Potency [1]: inactive
- Potency [2]: inactive
- Potency [10]: inactive
- Potency [4]: inactive
- activity change, positive = activation [6]: -16.6% [at 42.5 µM]
- outcome [7]: inactive
- Potency [9]: inactive

SMILES: Clc1ccccc1-c1nc(-c2ccncc2)no1
- Potency [1]: inactive
- Potency [2]: inactive
- Potency [10]: inactive
- outcome [7]: inactive
- Potency [9]: inactive

SMILES: Cc1c(N=C=O)cccc1N=C=O
- Potency [1]: inactive
- Potency [2]: inactive
- Potency [10]: inactive
- Potency [4]: inactive
- outcome [7]: inactive
- Potency [8]: inactive
- Potency [9]: inactive

SMILES: C1CCN(CN2CCCCC2)CC1
- Potency [1]: inactive
- Potency [2]: inactive
- Potency [10]: inactive
- Potency [4]: inactive
- outcome [7]: inactive
- Potency [8]: inactive
- Potency [9]: inactive

SMILES: C[C@H]1C[C@H]2[C@@H]3CCC4=CC(=O)C=C[C@]4(C)[C@@]3(F)[C@@H](O)C[C@]2(C)[C@@]1(O)C(=O)COP(=O)(O)O
- Potency [1]: inactive
- Potency [2]: inactive
- Potency [10]: inactive
- Potency [4]: inactive
- outcome [7]: inactive
- Potency [8]: inactive
- Potency [9]: inactive

SMILES: CCc1c(C)[nH]c2c1C(=O)C(CN1CCOCC1)CC2 (stereo not drawn)
- Potency [1]: inactive
- Potency [2]: inactive
- Potency [10]: inactive
- Potency [4]: inactive
- outcome [7]: inactive
- Potency [8]: inactive
- Potency [9]: inactive

SMILES: CCN(CC)CC(=O)OCC(=O)[C@@]1(O)CC[C@H]2[C@@H]3CCC4=CC(=O)CC[C@]4(C)[C@H]3[C@@H](O)C[C@@]21C
- Potency [1]: inactive
- Potency [2]: inactive
- Potency [10]: inactive
- Potency [4]: inactive
- outcome [7]: inactive
- Potency [8]: inactive
- Potency [9]: inactive

SMILES: NC(=O)c1cc[n+](CC2=C(C(=O)[O-])N3C(=O)[C@@H](NC(=O)Cc4cccs4)[C@H]3SC2)cc1
- Potency [1]: inactive
- Potency [2]: inactive
- Potency [10]: inactive
- Potency [4]: inactive
- outcome [7]: inactive
- Potency [8]: inactive
- Potency [9]: inactive

SMILES: CC(=O)OCC(=O)[C@@]1(O)CC[C@H]2[C@@H]3CCC4=CC(=O)C=C[C@]4(C)[C@@]3(F)[C@@H](O)C[C@@]21C
- Potency [1]: inactive
- Potency [2]: inactive
- Potency [10]: inactive
- Potency [4]: inactive
- outcome [7]: inactive
- Potency [8]: inactive
- Potency [9]: inactive

SMILES: CC(C)C/C=C(\C=O)c1ccccc1
- Potency [1]: inactive
- Potency [2]: inactive
- Potency [10]: inactive
- Potency [4]: inactive
- activity change, positive = activation [6]: -20.3%
- outcome [7]: inactive
- Potency [8]: inactive
- Potency [9]: inactive

SMILES: O=C(O)c1ccncc1
- Potency [1]: inactive
- Potency [2]: inactive
- Potency [10]: inactive
- Potency [4]: inactive
- activity change, positive = activation [6]: -23.5%
- outcome [7]: inactive
- Potency [8]: inactive
- Potency [9]: inactive

SMILES: Cc1cccc(C)c1NC(=O)CN1CCCC1
- Potency [1]: inactive
- Potency [2]: inactive
- Potency [10]: inactive
- Potency [4]: inactive
- outcome [7]: inactive
- Potency [8]: inactive
- Potency [9]: inactive

SMILES: CCOc1ccc2c(c1)C(C)CC(C)(C)N2 (stereo not drawn)
- Potency [1]: inactive
- Potency [2]: inactive
- outcome [3]: inactive
- Potency [4]: inactive
- outcome [7]: inactive
- Potency [8]: inactive
- Potency [9]: inactive

SMILES: Cc1c(Nc2ncccc2C(=O)O)cccc1C(F)(F)F
- Potency [1]: inactive
- Potency [2]: inactive
- Potency [10]: inactive
- Potency [4]: inactive
- outcome [7]: inactive
- Potency [8]: inactive
- Potency [9]: inactive

SMILES: COc1cc(CNC(=O)CCCC/C=C/C(C)C)ccc1O
- Potency [1]: inactive
- Potency [2]: inactive
- Potency [10]: inactive
- outcome [7]: inactive
- Potency [8]: 7.56 µM (active)
- Potency [9]: inactive

SMILES: NC(=O)c1ccccc1
- Potency [1]: inactive
- Potency [2]: inactive
- Potency [10]: inactive
- Potency [4]: inactive
- outcome [7]: inactive
- Potency [8]: inactive
- Potency [9]: inactive

SMILES: O=C1CCCN1CCO
- Potency [1]: inactive
- Potency [2]: 21.9 µM (active)
- Potency [10]: inactive
- Potency [4]: inactive
- outcome [7]: inactive
- Potency [8]: inactive
- Potency [9]: inactive
